# The list shows a part of the results. A call without a number means that no potency is given here. Records with an inconclusive call do not appear. Calls of active or inactive are those of the source. The call rests on the fitted dose curve; in most records, active means well fitted inhibition curve with a large enough effect; inconclusive means small, poorly fitted or top-dose-only effect; inactive means no such curve, though single readings can be large or run the other way.
# Target: Isocitrate dehydrogenase [NADP] cytoplasmic (Homo sapiens) (UniProt O75874)
# Assay: qHTS for Inhibitors of mutant isocitrate dehydrogenase 1 (IDH1): Cherrypicks in WT IDH1; further: nearly all actives have a fitted effect of over 55% in size
# Settings: WT IDH1 enzyme, NADPH diaphorase/resazurin fluorescence; series mostly up to 115 µM
# From the text: Unbiased genomic sequencing for 22 glioma genomes found recurrent mutation of isocitrate dehydrogenase 1 (IDH1) on chromosome 2q33-a gene encoding the cytosolic isoform of IIDH1associated with the tricarboxylic acid cycle (TCA) that catalyzes the oxidative decarboxylation of isocitrate, yielding alpha-ketoglutarate and CO2 via NADP+ to NADPH conversion. Subsequent studies confirmed the recurrent IDH mutations in up to 70% of secondary gliomas and in 10% of AML cases. […] This in effect defines IDH1 as an oncogene, and provides an extraordinary opportunity to discover chemical probes against mutant IDH1 that may translate into much needed new therapies for glioma and AML patients. QHTS-compatible fluorescent, enzymatic assay was developed to identify inhibitors of the IDH1 mutant (AID 602179). To identify selectivity of the identified inhibitors, a secondary enzymatic assay against the WT IDH1 was also developed. Inhibition of the WT IDH1 leads to a decrease in the amount of NADPH relative to a DMSO control and a concomitant decrease in the fluorescence of the diaphorase/resazurin enzyme product resorufin at 590 nm. Compounds were screened as a concentration-titration series that ranged from 115 uM to 0.20 uM. NIH Molecular Libraries Probe Production Network [MLPCN] NIH Chemical Genomics Center [NCGC] MLSCN Grant: R03 DA032129 PI Name: Dr. Lenny Dang
# Enzyme buffer was dispensed into black, solid 1536-well plates at 3 microL/well in 20 mM Tris buffer, pH 7.5, containing final concentrations of 10 mM MgCl2, 20 mM NaCl, 0.05% BSA, 2 mM b-ME and 0.65 nM WT IDH1. Then, 23 nL of compounds or DMSO were delivered to each well using a pin tool. The substrate and detection buffer (1 uL; 20 mM Tris buffer, pH 7.5, containing final concentrations of 10 mM MgCl2, 20 mM NaCl, 0.05% BSA, 0.06 mM NADP+, 0.53 uM diaphorase, 0.012 mM resazurin and 0.08 mM isocitrate) was added to start the enzymatic reaction. The fluorescence intensity was monitored in kinetic mode on a ViewLux plate reader at 598 nm for 10 minutes (Ex 525, EM 598, bodipy mirror, 0.5 sec exposure). The % Activity was determined from the corrected fluorescence values. As no specific WT IDH1 inhibitors have been identified in the literature, 1x (0.65 nM) and 0x WT IDH1 enzyme controls (untreated) were included to normalize % Activity of identified inhibitors; 0x enzyme values corresponded to 100% Activity (full inhibition), while 1x WT IDH1 enzyme values were used to normalize 0% Activity (no inhibition). Concentration-response curves were fitted to the signals arising from the resulting fluorescence. The concentration-response curves were then classified based on curve quality (r2), response magnitude and degree of measured activity, and compounds were subsequently categorized based on their curve class. […] Keywords: Isocitrate dehydrogenase, IDH1, IDH1 R132H, 2-HG, 2-hydroxyglutarate, AML, glioma, MLSMR, MLPCN, NIH Roadmap, qHTS, NCGC
# Potency means the concentration at half of the fitted maximal effect.
# Sequence of Isocitrate dehydrogenase [NADP] cytoplasmic (Homo sapiens) (O75874 whole entry, looked up): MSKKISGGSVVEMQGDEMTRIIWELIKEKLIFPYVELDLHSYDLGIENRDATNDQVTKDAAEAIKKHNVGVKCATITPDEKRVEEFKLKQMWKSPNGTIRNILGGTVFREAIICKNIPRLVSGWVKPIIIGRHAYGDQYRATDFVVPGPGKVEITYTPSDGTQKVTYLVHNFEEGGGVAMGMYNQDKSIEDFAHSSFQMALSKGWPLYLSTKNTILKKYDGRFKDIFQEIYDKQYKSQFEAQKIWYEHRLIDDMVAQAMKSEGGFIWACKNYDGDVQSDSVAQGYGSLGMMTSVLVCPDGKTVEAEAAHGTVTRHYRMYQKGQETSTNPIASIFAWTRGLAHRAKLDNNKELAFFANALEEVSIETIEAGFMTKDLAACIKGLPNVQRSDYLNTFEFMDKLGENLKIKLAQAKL
row,SMILES,Potency
1,CCSc1nc2sc3c(c2c(=O)n1-c1ccc(C)cc1)CCN(C)C3,inactive
2,COc1ccc(C(C(=O)NC2CCCCC2)N(C(=O)c2snc(C(N)=O)c2N)c2ccccc2OC)cc1 (centres undefined),inactive
3,CCCNc1ncnc2c1c(-c1ccccc1)cn2-c1ccc(OCC)cc1,inactive
4,COc1cc(/C=C2/C(=O)ON=C2C)ccc1OCc1ccccc1F,inactive
5,CCC(C)(C)NC(=O)C(c1cccn1C)N(Cc1ccc(C)cc1)C(=O)Cn1nnc2ccccc21 (centres undefined),inactive
6,COC(=O)c1cccc(N(C(=O)c2ccco2)C(C(=O)NC2CCCC2)c2ccco2)c1 (centres undefined),inactive
7,CCOC(=O)c1ccc(N2C(=O)c3n[nH]c(-c4ccco4)c3C2c2ccc(O)cc2)cc1 (centres undefined),inactive
8,CC(C)Nc1nc(N(c2ccccc2)c2ccccc2)nc(-n2ccnc2)n1,inactive
9,Cc1nc(C)c(C(=O)N(c2ccc(C)c(C)c2)C(C(=O)NCc2ccco2)c2ccccc2)s1 (centres undefined),inactive
10,C(=N/Nc1cc(N2CCOCC2)nc(N2CCOCC2)n1)/c1ccccc1,inactive
11,Cc1ccc2nc(N3C(=O)C(O)=C(C(=O)c4ccco4)C3c3cccc(O)c3)sc2c1 (centres undefined),inactive
12,O=C1c2cccc3cccc(c23)C(=O)N1CCCCCc1n[nH]c(=S)o1,inactive
13,Cc1nc(-c2ccc(Cl)cc2)sc1C(=O)CBr,inactive
14,Cn1c(COc2ccc(Cl)cc2)nc2ccccc2c1=O,inactive
15,CCOC(=O)c1oc2c(CN3CCN(CCO)CC3)c(O)c(CC)cc2c(=O)c1-c1nc2ccccc2s1,inactive
16,Cc1ccc(Nc2nc(CSc3nnc(-c4ccncc4)n3-c3ccccc3C)cs2)cc1,inactive
17,CCCOc1ccc(C2c3c(-c4ccccc4O)n[nH]c3C(=O)N2Cc2cccnc2)cc1 (centres undefined),inactive
18,COc1cc(/C=C2/SC(=S)N(Cc3ccccc3)C2=O)cc(OC)c1O,inactive
19,COc1ccc(/C=C2/SC(=O)N(CCCCCC(=O)Nc3ccccc3C(=O)O)C2=S)cc1,79.4 µM (active)
20,Cc1cccc(N(C(=O)Cc2cccs2)C(C(=O)NC2CCCC2)c2ccsc2)c1 (centres undefined),inactive
21,COc1ccc(C(CCN(Cc2ccc(OC)c(OC)c2)C(=O)CCl)c2ccccc2)cc1 (centres undefined),inactive
22,CCCc1[nH]nc2c1C(c1ccc(OC)c(Cn3nc(C)c(Br)c3C)c1)C(C#N)=C(N)O2 (centres undefined),inactive
23,CCCc1nc2c(c(=O)c3ccccc3n2C)c(=O)n1C1CCCCCC1,inactive
24,CC(C)N(C(=O)CSc1nc(COc2ccccc2)nc2ccccc12)C(C)C,inactive
25,COc1ccc(/C=N/Nc2cc(N3CCOCC3)nc(C)n2)c(OC)c1,inactive
26,CC(C)(C)c1ccc(S(=O)(=O)Nc2ccc(O)c(Sc3nc4ccccc4s3)c2)cc1,inactive
27,CCCCC(=O)NC(c1ccc(OC)c(OC)c1)c1ccc2cccnc2c1O (centres undefined),inactive
28,COc1cc2c(-c3ccc4c(c3)OCO4)c(-c3ccsc3)oc(=O)c2cc1OC,inactive
29,N#CC1=C(N)C(C#N)(C#N)[C@H](c2ccsc2)[C@H]2COCC=C12,inactive

# — PubChem BioAssay AID623995 (National Center for Advancing Translational Sciences (NCATS), 2012)
